# Test results reported in PubChem BioAssay AID1469 (National Center for Advancing Translational Sciences (NCATS), 2008).
# Among all 280,000 compounds or so, about 180 (0.064%) were called active. Calls come from the whole dose curve; as a rule, active = well fitted inhibition curve with a large enough effect; inconclusive = small, poorly fitted or top-dose-only effect, or effect the other way; inactive = flat fitted curve, though single readings scatter. Only a selection was taken, and actives are over-represented in it overall.
# Target: Thyroid hormone receptor beta (Homo sapiens) (UniProt P10828)
# Sequence (P10828 whole entry, looked up): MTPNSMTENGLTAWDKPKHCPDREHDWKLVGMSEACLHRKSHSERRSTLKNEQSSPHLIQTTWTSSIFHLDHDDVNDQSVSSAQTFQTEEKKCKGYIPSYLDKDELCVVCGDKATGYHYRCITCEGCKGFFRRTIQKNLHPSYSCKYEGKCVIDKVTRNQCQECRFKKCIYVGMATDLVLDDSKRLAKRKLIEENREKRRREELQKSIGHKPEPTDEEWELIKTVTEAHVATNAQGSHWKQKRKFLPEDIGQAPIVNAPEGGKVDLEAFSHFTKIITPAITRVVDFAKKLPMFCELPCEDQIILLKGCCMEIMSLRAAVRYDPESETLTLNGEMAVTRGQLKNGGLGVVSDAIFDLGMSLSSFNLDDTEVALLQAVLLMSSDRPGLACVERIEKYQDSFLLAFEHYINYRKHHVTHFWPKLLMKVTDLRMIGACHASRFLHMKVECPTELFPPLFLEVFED
# Experiment: qHTS for Inhibitors of the Interaction of Thyroid Hormone Receptor and Steroid Receptor Coregulator 2; note: nearly all actives have a fitted effect of over 50% in size;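 for activity change, negative = inhibition: plate controls were bound peptide for no effect and peptide without receptor for full effect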
# Details: TRbeta-SRC2 peptide binding, fluorescence polarization, receptor liganded with 1 µM T3; series mostly up to 201 µM; activity change, negative = inhibition: at the top concentration
# Excerpt: NIH Molecular Libraries Probe Production Network [MLPCN]
# NIH Chemical Genomics Center [NCGC]
# Assay Provider: R. Kip Guy, St. Jude Children's Research Hospital
# Thyroid receptor (TR) regulates many homeostatic processes including basal metabolism, cardiovascular function, body weight, and lipid trafficking. TR modulators are potential therapeutics for obesity and hyperlipidemias but current thyroid analogs have undesirable side effects, particularly cardiac stimulation. To identify inhibitors that specifically prevent the interaction of TR with the steroid receptor coregulator 2 (SRC2), a fluorescence polarization assay was screened. This assay detects interaction of the ligand-binding domain of human TRb with a Texas Red labeled SRC2 peptide, corresponding to a 20 amino acid region of the nuclear receptor interaction domain (Arnold et al., 2006). Small molecule inhibitors that block the interaction of TR and SRC2 are detected by a decrease in fluorescence polarization.
# Arnold, L. A.; Estebanez-Perpina, E.; Togashi, M.; Shelat, A.; Ocasio, C. A.; McReynolds, A. C.; Nguyen, P.; Baxter, J. D.; Fletterick, R. J.; Webb, P.; Guy, R. K. A high-throughput screening method to identify small molecule inhibitors of thyroid hormone receptor coactivator binding. Sci STKE 2006, p 13.
# NCGC Assay Protocol Summary:
# For screening, 5 uL/well 0.6 uM TRb and 20 nM SRC2 Texas Red in protein buffer (20mM Tris hydrochloride, 100mM NaCl, 10% glycerol, 1mM EDTA, 0.01% NP-40, 1mM DTT, 1uM T3 and 5% DMSO) was dispensed into black solid 1536-well plates (Grenier) using a solenoid-based dispenser. Following transfer of 23 nL compound or DMSO vehicle by a pin tool, the plates were centrifuged 15 s at 1000 RPM and incubated 5 hr at ambient temperature. The plates were read by an Envision (Perkin Elmer) to detect fluorescence polarization of SRC2 Texas Red (555 nm excitation and 632 nm emission). Data were normalized to unbound (all components except TRb) and bound SRC2 Texas Red controls. In this assay, we provide % activity data for each concentration as well as potencies for the active compounds.
# Keywords: NIH Roadmap, MLPCN, MLI, MLSMR, qHTS, NCGC, qHTS, thyroid hormone receptor, steroid receptor coactivator, fluorescence polarization
# Potency is the fitted concentration of half-maximal effect.
Compound,Potency,"activity change, negative = inhibition"
[Ga]#[As],–,5.9% (inactive)
Oc1ccc(C2(c3ccc(O)cc3)c3ccccc3-c3ccccc32)cc1,–,1.29% (inactive)
CC[N+](C)(CC)CCC[n+]1c(-c2ccccc2)c2cc(N)ccc2c2ccc(N)cc21,44.7 µM (active),–
CCOP(=O)(SC(C)CC)SC(C)CC (stereo not given),–,-2.05% (inactive)
COc1nc(C)nc(NC(=O)NS(=O)(=O)c2ccccc2CCC(F)(F)F)n1,–,-2.66% (inactive)
